Compound activity: PubChem BioAssay, several laboratories
Hits are enriched below; roughly 1.5% of the tested compounds scored in any of these assays.
eIF4E-4G inh: blocks eIF4E binding to eIF4G. P63073+Q04637. TR-FRET eIF4E-eIF4GI(517-606) binding, 2 h. inhibition, % at 21.7 µM. 220,000 compounds, 0.37% hits;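 active = inhibition above about 30%, limit read from the data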;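 note: 0% = full FRET control wells and 100% = background wells lacking eIF4GI fragment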
PABP FP inh: blocks human PABP binding to poly(A) RNA; P11940; fluorescence polarization; calls only at 35 µM; 290,000 compounds, 1% hits;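 note: calls also rest on retests at 20 µM and on dose response follow-up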
eIF4H FP inh: inhibitors of RNA binding by human eIF4H | AID 2012 | inhibition, % at 35 µM | eIF4H fluorescence polarization binding assay | 290,000 compounds, 0.94% hits;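 note: calls also rest on retests at 20 µM and on dose response follow-up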
PABP1 MLLE inh: inhibitors of microRNA-mediated deadenylation, human PABP1 MLLE binding. AID 588489. inhibition, % at 20 µM. 360,000 compounds, 0.36% hits. GST-MLLE / FITC-PAM2 fluorescence polarization; in the data active = inhibition above about 35%, passing the limit was not always enough;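 note: plate controls were DMSO wells with GST-MLLE for no effect and wells lacking GST-MLLE protein for full effect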
* hit, by the source's call. Unless noted, the rule behind the calls is not given here.

`CCCc1nc2ccc(C)cn2c1Cc1cccc(Cl)c1` gave PABP1 MLLE inh -11.
For O=C1NN(c2ccc(F)cc2)C(=O)/C1=C\c1cnn(-c2ccccc2)c1 the results were eIF4E-4G inh 7, PABP FP inh inactive and eIF4H FP inh 5.
NC(Cc1ccc(F)cc1)c1csc(Nc2ccc(S(N)(=O)=O)cc2)n1 (configuration not stated) was read as PABP1 MLLE inh -2.
`COC(=O)CCCC1=CC2=CC(=O)C(C)(OC(=O)c3cccs3)C(=O)C2=CN1CCc1ccccn1` (configuration not stated) gave eIF4E-4G inh -1, PABP FP inh active, eIF4H FP inh 73 and PABP1 MLLE inh 26.
`Cc1nc(C)c(C(=O)Nc2nc3c(C)cccc3s2)o1` gave eIF4E-4G inh 12, PABP FP inh active, eIF4H FP inh 70* and PABP1 MLLE inh -1.
O=C(Nc1cc(-c2ccccc2)[nH]n1)c1ccccc1F was read as eIF4E-4G inh -5, PABP FP inh inactive, eIF4H FP inh 38 and PABP1 MLLE inh 1.
Screening CCN(CC)CCCNc1ncnc2ccccc12 returned eIF4E-4G inh -1, PABP FP inh active, eIF4H FP inh 44 and PABP1 MLLE inh 3.
Screening CCN(CC)S(=O)(=O)c1cc(C(=O)Oc2ccccc2OC)ccc1OC returned eIF4E-4G inh 1, PABP FP inh inactive, eIF4H FP inh -3 and PABP1 MLLE inh 8.
For Cc1ccc(OCC(=O)c2cc(C)n(C)c2C)c([N+](=O)[O-])n1 the results were eIF4E-4G inh -7, PABP FP inh inactive, eIF4H FP inh 76* and PABP1 MLLE inh -1.
Screening O=C(O)c1cccc(N2C(=O)C=CC2=O)c1 returned PABP1 MLLE inh 31.
For CC(=O)Nc1ccc(SCC(=O)NC(=O)c2ccc(S(=O)(=O)N(C)C)cc2)cc1 the results were PABP1 MLLE inh 40*.
`Cn1ccc(CC(=O)N2CCC(N3CCC(C(=O)N4CCCC4)CC3)CC2)c1` gave eIF4E-4G inh -4, PABP FP inh active, eIF4H FP inh 52* and PABP1 MLLE inh -12.
Cc1ccc2nc(-c3ccc(C#N)cc3)c(Cc3cccc(Cl)c3)n2c1 was read as PABP1 MLLE inh 0.
Screening Cc1ccccc1NC(=O)CN1C(=O)S/C(=C\c2cccn2-c2cccc(C(=O)O)c2)C1=O returned eIF4E-4G inh 5, PABP FP inh active, eIF4H FP inh 81* and PABP1 MLLE inh 6.
O=C(Nc1ccc(-n2nncc2-c2ccco2)cc1)c1ccc(F)cc1 was read as eIF4E-4G inh -2, PABP FP inh inactive, eIF4H FP inh -1 and PABP1 MLLE inh -4.
`CC1(C(=O)Nc2ccc3c(c2)OCO3)CCN1C(=O)Cc1cccc2ccccc12` (configuration not stated) gave PABP1 MLLE inh 13.
For CN(C(=O)C1CCC(=O)N(Cc2cccc(F)c2)C1)C1CCCCC1 (configuration not stated) the results were PABP FP inh inactive, eIF4H FP inh 5 and PABP1 MLLE inh -1.
For O=C(O)c1ccccc1-c1ccc(C=c2sc3nc4cc(Br)cnc4n3c2=O)o1 the results were PABP1 MLLE inh -133.
`CN1CCC(N(C)C(=O)c2sc3cc(F)ccc3c2Cl)CC1` gave eIF4E-4G inh 2, PABP FP inh inactive, eIF4H FP inh 1 and PABP1 MLLE inh 18.
CC1(C(=O)Nc2cccc(OC(F)(F)F)c2)Cc2c(-c3ccc4c(c3)OCO4)ccnc2O1 (configuration not stated) was read as PABP1 MLLE inh 5.
Screening Cc1ccc(N2CCN(S(=O)(=O)c3c(C)nc4sccn4c3=O)CC2C)cc1 (configuration not stated) returned PABP1 MLLE inh 2.
For CC(C)c1ccccc1-n1c(SCC(=O)N2CCc3ccccc3C2)nc2ccccc2c1=O the results were eIF4E-4G inh -3, PABP FP inh active, eIF4H FP inh 5 and PABP1 MLLE inh 0.
For Cc1cc(C(=O)CSc2nnc(N)s2)c(C)n1Cc1ccco1 the results were eIF4E-4G inh -2, PABP FP inh inactive, eIF4H FP inh 36 and PABP1 MLLE inh -8.
For COc1ccc(OC)c(N(CCN2C(=O)c3ccccc3C2=O)C(=O)CCl)c1 the results were PABP1 MLLE inh -3.
Screening Cc1ccsc1/C=N/n1c(-c2cccnc2)n[nH]c1=S returned eIF4E-4G inh 35*, PABP FP inh inactive, eIF4H FP inh 4 and PABP1 MLLE inh -25.
